NS1 inh = qHTS Assay for Inhibitors of Influenza NS1 Protein Function; 270,000 tested, 0.4% active; Potency, µM (top dose mostly 46.1 µM), inactives show at the top dose activity, positive = more growth; calls by dose curve; also: actives are rising curves; nearly all actives have a fitted effect of over 50% in size
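A cell-based growth assay was used: compounds that relieve NS1-induced slow growth of budding yeast raise OD600. Assay medium was yeast nitrogen base with ammonium sulphate and -URA supplement, pH 6.0, with 2% galactose.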
Pf growth 48h = Primary qHTS for delayed death inhibitors of the malarial parasite plastid, 48 hour incubation; P. falciparum luciferase growth in erythrocytes, 48 h; Potency, µM (series often up to 28.7 µM), for inactives: at the top dose activity change, negative = inhibition, most hits filed as inhibitors; 310,000 tested, 5.9% active; also: % is scaled to controls: 0 for no effect and ±100 for the full control effect
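Cell-based growth assay: transgenic P. falciparum expressing firefly luciferase, cultured in red cells within RPMI 1640 containing 0.5% w/v Albumax, 24 mM bicarbonate and gentamycin. A drop in luciferase activity indicates inhibition.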
Pf growth 96h = Primary qHTS for delayed death inhibitors of the malarial parasite plastid, 96 hour incubation. AID 504834, 2011. P. falciparum luciferase reporter growth, 96 h. 320,000 tested, 6.9% active. Potency, µM (titrated, usually from 28.7 µM), without a hit: at the top dose activity change, negative = inhibition, hits mostly inhibitors; also: % is scaled to controls: 0 for no effect and ±100 for the full control effect
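Luminescence readout: decreased luciferase signal marks inhibited growth of reporter-expressing P. falciparum in infected red cells (2% hematocrit, 0.05% parasitemia final), exposed to compound two generations (96 h, 37 C, 5% CO2).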
SARS PLpro yeast = qHTS of Yeast-based Assay for SARS-CoV PLP. 330,000 tested, 0.19% active. S. cerevisiae expressing SARS-CoV PLpro, growth rescue. AID 485353, 2010. Potency, µM (doses to about 32.9 µM), inactives show at the highest dose activity, positive = growth rescue, hits mostly activators; calls by dose curve; also: 0% is about no effect; nearly all actives have a fitted effect of over 55% in size
* marks the source's active call; other numbers are inactive results. Only some compounds are listed: those with a hit (about 10% of all), similar ones and a draw of the others. Unless noted, calls follow the shape of the dose curve; as a rule, active = well fitted inhibition curve with a large enough effect; inconclusive = small, poorly fitted or top-dose-only effect, or another doubt; inactive = no such curve, though single readings can be large or run the other way. Potency is read from the fitted curve at half-maximal effect.

What do the screens show for `CC(NC(=O)NC(=O)c1cccc([N+](=O)[O-])c1)C1CC1` (stereo unspecified)?
NS1 inh: 6%; Pf growth 48h: 10µM*; Pf growth 96h: 22%; SARS PLpro yeast: 3%

How did Cc1cc2c(cc1S(=O)(=O)CCC(=O)NCCc1ccccc1)OCC(=O)N2 do in these assays?
NS1 inh: -8%; Pf growth 48h: -11%; Pf growth 96h: 8.3µM*; SARS PLpro yeast: 2%

Results for COc1ccc(/C=C/C(=O)c2ccc(C(=O)/C=C/c3ccc(OC)c(OC)c3)cc2)cc1OC ?
NS1 inh: 10%; Pf growth 48h: inconclusive; Pf growth 96h: inconclusive; SARS PLpro yeast: 0%

How did CCn1c(=O)c2c(nc3n2CC(C)CN3CCc2ccccc2)n(C)c1=O (stereo unspecified) do in these assays?
NS1 inh: -45%; Pf growth 48h: 12µM*; Pf growth 96h: 8.3µM*; SARS PLpro yeast: 10%

How did Cc1ccc(C)c(NS(=O)(=O)c2ccc3c(c2)NC(=O)CCS3)c1 do in these assays?
NS1 inh: 21%; Pf growth 48h: -17%; Pf growth 96h: 9.3µM*; SARS PLpro yeast: -6%

How did CN(CC(=O)NC1CCCC1)S(=O)(=O)c1cccc(Cl)c1 do in these assays?
SARS PLpro yeast: 6%

What do the screens show for `CC(=O)c1cccc(Oc2cc(NN3CCCCC3)c([N+](=O)[O-])cc2[N+](=O)[O-])c1`?
NS1 inh: -17%; Pf growth 48h: -9%; Pf growth 96h: 12µM*; SARS PLpro yeast: 12%

Results for C[C@@]12C(=O)Nc3cc(Cl)ccc3C(=O)N1[C@H]1c3ccccc3OC[C@@H]1[C@@H]2c1ccccc1 ?
Pf growth 48h: inconclusive; Pf growth 96h: 9.3µM*; SARS PLpro yeast: 1%

Results for COc1ccc2c(c1OC)C(=O)N1N=C(c3ccc(O)cc3)CC21 (stereo unspecified) ?
NS1 inh: 7%; Pf growth 48h: 1.3µM*; Pf growth 96h: 33%; SARS PLpro yeast: 2%

Results for O=C(CSCc1ccc(Cl)cc1)Nc1ccc(S(=O)(=O)N2CCCCCC2)cc1 ?
NS1 inh: -16%; Pf growth 48h: inconclusive; Pf growth 96h: 13µM*; SARS PLpro yeast: -36%

How did Cc1ccc(-c2nc(CS(=O)CC(=O)N3CCN(c4ccc(F)cc4)CC3)c(C)o2)cc1 (stereo unspecified) do in these assays?
NS1 inh: 17%; Pf growth 48h: 4%; Pf growth 96h: inconclusive; SARS PLpro yeast: 8%

Results for Cc1ccc(CN2CCN(Cc3cccn3-c3ccc(Cl)cn3)CC2CCO)o1 (stereo unspecified) ?
NS1 inh: -3%; Pf growth 48h: inconclusive; Pf growth 96h: 12µM*; SARS PLpro yeast: 4%

What do the screens show for `Cc1cc(-c2ccccc2)nc(N/N=C/c2ccccc2F)n1`?
NS1 inh: -21%; Pf growth 48h: 19%; Pf growth 96h: -22%; SARS PLpro yeast: -11%

Results for CC(C)NC(=S)N/N=C/c1cccs1 ?
NS1 inh: 14%; Pf growth 96h: 3.3µM*; SARS PLpro yeast: inconclusive

Results for COc1ccc(Cn2c(-c3ccc(C)cc3)nc3c(c(=O)c4ccccc4n3C)c2=O)cc1 ?
NS1 inh: 7%; Pf growth 48h: 13µM*; Pf growth 96h: inconclusive; SARS PLpro yeast: -5%

How did COc1ccccc1C1CCN(Cc2ccc(C)cc2)CC1 do in these assays?
NS1 inh: -5%; Pf growth 96h: inconclusive; SARS PLpro yeast: 2%

Results for CCOC(=O)C1=C(CS(=O)(=O)c2ccccc2)NC(=O)NC1c1ccccc1OC (stereo unspecified) ?
NS1 inh: 1%; Pf growth 48h: -10%; Pf growth 96h: inconclusive; SARS PLpro yeast: 1%

How did COc1ccccc1C(=O)O[C@H]1[C@H](Cc2ccccc2)NS(=O)(=O)[C@H]2C[C@@H]3C=C[C@]12O3 do in these assays?
Pf growth 48h: inconclusive; Pf growth 96h: 5.9µM*; SARS PLpro yeast: -5%

What do the screens show for `O=C(NCC1CCN(C(=O)c2ccc([N+](=O)[O-])cc2)CC1)C(=O)Nc1ccccc1`?
Pf growth 48h: 3%; Pf growth 96h: 15µM*; SARS PLpro yeast: 2%
